Measurements from ChEMBL document CHEMBL4513216, “Probing the Open Global Health Chemical Diversity Library for Multistage-Active Starting Points for Next-Generation Antimalarials” (ACS Infect Dis, 2020).
In all, about 69,000 compounds went through this assay and about 8,600 (12%) showed an effect of 50% or more. The sample as a whole holds a higher share of strong results than the screen did.

Tested on: Plasmodium berghei
Experiment: Screen against P. berghei liver stage (PbLuc), transformed with Luciferase, at 10uM
Type: functional, HepG2
Conditions: tested at 10 uM

Row | SMILES | INHIBITION [%]
1 | COCCNC(=O)CCNC(=O)c1ccc(N2CCC(C)=N2)cc1 | 40.2
2 | C[C@@H]1CC[C@@H](C)N1C(=O)c1cc(COc2ccccc2)[nH]n1 | 36.7
3 | CNC(=O)[C@@H]1CCO[C@@H]2CCN(C3CCOCC3)C[C@@H]21 | -46.9
4 | CC(C)(C)c1nnc2n1C(C(=O)N1CCCC1)CC2 (stereo not drawn) | 21.7
5 | Cc1ccc(-c2nc(C(=O)N3CCN(C(=O)N(C)C)CC3)cs2)c(C)c1 | -4.865
6 | CC1(C)CNC(=O)c2nc(CCN3CCC(O)CC3)[nH]c2C1 | 53.3
7 | O=C1NC(c2ccccc2)=N[C@@]12CC[C@@H]1CN(CC3CCOCC3)C[C@@H]12 | 2.74
8 | CNc1cc(C2CCCN2C(=O)CCc2cnn(C)c2C)ccn1 (stereo not drawn) | 14.6
9 | CS(=O)(=O)c1cccc(C(N)c2ccc(F)c(F)c2)c1 (stereo not drawn) | -15
10 | CCCN1Cc2ccccc2NC(=O)C12CCNC2 (stereo not drawn) | 38.3
11 | Cc1occc1C(=O)N1CCC2(CCN(Cc3cccs3)C2)CC1 | -33.9
12 | CC(C)(C)c1n[nH]cc1CNCC1CCN(CC(F)(F)F)C1 (stereo not drawn) | -35.2
13 | O=C(CCc1nc2cccnc2[nH]1)NCc1ccncc1 | -0.532
14 | CCN(C)c1ncnc2c1CCN(C(=O)NCc1cccnc1)CC2 | -75.9
15 | CC(C(=O)NCCOc1ccccc1)n1cncn1 (stereo not drawn) | 2.97
16 | O=C(CCN1CCCCO1)N1CCC(CO)(CCc2ccccc2)CC1 | -29
17 | Cc1occc1CNC(=O)NCCN(C)C1CCCC1 | 16.8
18 | CC(C)c1n[nH]c(C2CN(C(=O)CCc3cscn3)CCO2)n1 (stereo not drawn) | -15.52
19 | CC(C)(C)c1nccc(N2CCC(OCCN3CCCCC3)C2)n1 (stereo not drawn) | 66.5
20 | Cc1nn(C)c(C)c1C1CCCN1C(=O)c1cnccn1 (stereo not drawn) | 2.97
21 | COCC1CC2(CCN(c3cc(OC)ncn3)CC2)CN1C(C)C (stereo not drawn) | 58.4
22 | CCC(CNC(=O)Nc1cnn(CC)c1)N1CCc2ccccc2C1 (stereo not drawn) | 7.67

Row | SMILES | INHIBITION [%]
23 | COC(=O)c1ccc(C(=O)N2CCc3c(ncn3C3CC3)C2)cc1 | -36.95
24 | CCCNC(=O)CN1CCN(c2nc(CC)ns2)CC1 | -23.2
25 | CC(C)c1cc(CN2CCC(N)CC2)no1 | 76.8
26 | Cc1ccc(CN2CC[C@H]3OCC[C@@]3(C(=O)N3CCCO3)C2)o1 | 0.618
27 | COc1cccc(S(=O)(=O)CCN2CCC3(CC2)OCCO3)c1 | 60
28 | Cc1cccn2c(CNC(C)CCn3cccn3)cnc12 (stereo not drawn) | 32.3
29 | Cc1nc2ccc(C(=O)N3CC[C@H](O)[C@@H](N4CCOCC4)CC3)cc2[nH]1 | -5.71
30 | O=c1c(NCc2ccncc2)c(NCC(O)CN2CCOCC2)c1=O (stereo not drawn) | 50.8
31 | Cc1cc(CN(C)C(=O)c2ccc(F)c(C(F)(F)F)c2)no1 | 23.5
32 | COCCc1noc(CNC2CCCC(C)(C)C2)n1 (stereo not drawn) | 20.2
33 | Cc1cccc(NC(=O)Nc2c[nH]c(=O)[nH]c2=O)c1C | -13.6
34 | Cc1noc(C2CCCN(C(=O)c3cc(Cl)cn3C)C2)n1 (stereo not drawn) | 46.4
35 | Cc1ccsc1CN(C)C(=O)Cn1nc(-c2ccc(F)cc2)oc1=O | 22.1
36 | Cc1ccc(S(=O)(=O)c2ncccc2CN2CCN(CCO)CC2)cc1 | 68.4
37 | CC(C)CN(C)Cc1c[nH]nc1-c1ccc(F)cc1F | 11.9
38 | CCCn1ncc(C(=O)NC2CCN(C3CCOCC3)CC2)c1C | 59.3
39 | Cc1cc(C)n(CCC(=O)N2CCCC(c3cc(C(N)=O)[nH]n3)C2)n1 (stereo not drawn) | 16.8
40 | Cc1noc2ncnc(N(C)Cc3ccco3)c12 | 10.1
41 | CCN(CC1CN(Cc2nc(C3CC3)no2)CCO1)c1cccnn1 (stereo not drawn) | 87.6
42 | CCc1cccc(CC)c1NC(=O)c1ccccc1N(C)S(C)(=O)=O | 26.9
43 | Cc1ccc(OCCNc2cccc(C(=O)N3CCOCC3)c2)cc1 | -17.3
44 | CC(C)C(C)NC(=O)Nc1cccc(OCC#N)c1 (stereo not drawn) | -16

Row | SMILES | INHIBITION [%]
45 | Cc1nc(CN2CCN(C(=O)c3ccc(=O)n(C)c3)CC2)cs1 | -15.9
46 | Cc1nc(C2CN(Cc3scnc3C)CCO2)cc(N(C)C)n1 (stereo not drawn) | 68.9
47 | O=C(NC[C@]1(O)CN(Cc2ncccc2F)C[C@H]1O)c1cc[nH]n1 | 40.4
48 | COCCN1CC[C@@H]2O[C@H](COCc3csc(C)n3)CC[C@@H]21 | 3.11
49 | Cc1ncnc2c1CCN(c1ccccn1)CC2 | -15.6
50 | OCCNc1cc(-c2ccncc2)ncn1 | 47.1
51 | Cc1ccc(CN2CCC(Cc3nnc(CO)n3C)CC2)cc1C | 4.48
52 | COc1ncccc1C(=O)N1CCCC1c1nc(-c2ccccc2)n[nH]1 (stereo not drawn) | 47.6
53 | Cc1nn(CCO)cc1CN1CCC(C(C)N2CCCC2)CC1 (stereo not drawn) | 32.5
54 | COCCN1CCC(CNC(=O)C2(c3cccc(Cl)c3)CC2)C1 (stereo not drawn) | 30.6
55 | CC(C)Sc1ncccc1C(=O)NCc1ccoc1 | 42.9
56 | Cc1nn(C)c(C)c1OCC(=O)NCc1cccc(C(=O)O)c1 | 38.6
57 | COc1nc2ccn(CCc3cnccn3)c(=O)c2cc1C#N | 72.6
58 | CC(Cn1cccn1)NCc1csc(-c2ncccn2)n1 (stereo not drawn) | -29.1
59 | Cc1cnc(N2CCC3(CC(=O)N(Cc4csc(C)n4)C3)C2)nc1 (stereo not drawn) | 54.7
60 | Clc1ccccc1CN1CCCC(c2nnc(-c3cnccn3)o2)C1 (stereo not drawn) | 2.71
61 | CN(CCOc1cccc(CN)c1)C1CCOCC1 | 0
62 | Cc1cc(C(=O)NC(C)Cc2ccccc2Cl)n(C)n1 (stereo not drawn) | -39.3
63 | CC(C)c1nnc2n1CC(CNCc1ccc3c(c1)OCCO3)CC2 (stereo not drawn) | 17
64 | COc1ccc(OCc2sc(C3(O)CCCNCC3)nc2C)cc1 (stereo not drawn) | 31.3
65 | Cc1cc(N2CCC(n3cc(CN4CCSCC4)nn3)CC2)ccn1 | 30.9
66 | Cc1ccc(CN2CCn3cc(CN4CCN(C)CC4)nc3C2)cc1 | 72.9

Row | SMILES | INHIBITION [%]
67 | O=C(c1cccnc1O)N1CCOC(c2ccc(Cl)cc2)C1 (stereo not drawn) | 68.6
68 | Cc1nccn1CCC(=O)N1CCCN(CCCc2ccccc2)CC1 | 51.5
69 | CC(C)(C)CC(=O)NCC(=O)Nc1ccn(Cc2cccnc2)n1 | 21.6
70 | COCCCN1Cc2cccc(NC(=O)c3cc(F)ccc3F)c2C1 | 32.9
71 | O=C1CSC(c2ccsc2)c2c(n(C3CCCC3)[nH]c2=O)N1 (stereo not drawn) | 63.3
72 | CN(Cc1cccc(CCN)c1)Cc1cccc2ncccc12 | 20.3
73 | Cc1noc([C@@H]2CC[C@@H]3[C@@H](CCN3c3nnc(C)s3)O2)n1 | 50.4
74 | Cc1noc(C)c1C(=O)NCC(C)N1CCc2ccccc21 (stereo not drawn) | 13.6
75 | COc1ccc(OC)c(-n2cnnc2CN)c1 | 45.7
76 | O=C1CCCC2=Nc3nonc3NC(c3ccc(Cl)cc3Cl)C12 (stereo not drawn) | 57.8
77 | CC(C)n1cnnc1CNC(=O)c1cnc2ccccc2n1 | -4.73
78 | Cc1nc(CN(C)C(=O)Nc2cccc(C)c2C)no1 | 28.1
79 | Cc1cc(NC(=O)CN2CCN(c3nc(C)cs3)C(C)C2)on1 (stereo not drawn) | -1.12
80 | Cc1cnn(CC2CN(c3ccc(C#N)cn3)CCO2)c1 (stereo not drawn) | 21
81 | O=C(NCCc1noc(C2CCCC2)n1)c1cn2ccsc2n1 | 47.2
82 | CC(C)Cc1noc(CN2CCN(CCO)CC2)n1 | 48.9
83 | CCOCC(=O)N1CCC2(CC1)COC(COCc1ccccn1)C2 (stereo not drawn) | -13
84 | O=C(COC[C@@]12CCC[C@@H]1CN(C1CCC1)C2)N1CCCC1 | 27.6
85 | COCCN1CCC(CNC(=O)C2(c3ccc(Br)cc3)CCCC2)C1 (stereo not drawn) | 52.5
86 | Cn1ccnc1CN1CCC(c2nnc(Cn3cccn3)n2C)CC1 | 16.3
87 | COc1cccc(C(C(=O)O)N2CCSCC2)c1F (stereo not drawn) | 17
88 | Cc1ccc2oc([C@H]3CCN(Cc4ccccc4)C3)nc2c1 | 22.3

Row | SMILES | INHIBITION [%]
89 | Cc1nc(C)n(CC2CCCN(CCOc3cccc(F)c3)C2)n1 (stereo not drawn) | 48.4
90 | O=C(CCc1ccccc1)N1CCCCC1C1OCCO1 (stereo not drawn) | 72.1
91 | NCCSc1nccc(-c2cnc(C3CC3)nc2-c2ccco2)n1 | 75.3
92 | Cc1cnccc1NCCNC(=O)C1CCCN(Cc2ccco2)C1 (stereo not drawn) | 24.3
93 | CS(=O)(=O)Nc1cccc(C(=O)Nc2ccc3c(c2)C(=O)NC3)c1 | -13.2
94 | CCN(C(=O)Cn1cc(Cl)cn1)c1ccccc1 | 4.81
95 | CCc1ccc(NC(=O)N2C[C@@H]3C[C@H](C(=O)NC(C)C)[C@H](C2)O3)cc1 | -31.1
96 | CC[C@@H](CO)Nc1nccc(-c2c[nH]c3cc(C(=O)OC)ccc23)n1 | 69.3
97 | Cc1nn(C)c(N(C)C)c1CNCc1ccccc1Cn1ccnc1 | 27.6
98 | CC(C)c1n[nH]c(C2CN(C(=O)c3cnccn3)CCO2)n1 (stereo not drawn) | 48.4
99 | Cc1nc2cc(O)nn2c(C)c1CCC(=O)NCCc1nccn1C | 30.6
100 | Cc1cnn(CCNCC(O)COc2ccc(Cl)cc2Cl)c1 (stereo not drawn) | 66.7
101 | CC1=NN(CC(=O)N2CC[C@@H]3[C@@H](CCC(=O)N3CC(C)C)C2)CC1 | 56.7
102 | Cc1ccc(C(=O)N2CCC3(CCN(Cc4ccccn4)C3=O)C2)cn1 (stereo not drawn) | 22.5
103 | Cc1cnn(CCCNC(=O)CCC2CCCCN2C)c1 (stereo not drawn) | 35.1
104 | CNS(=O)(=O)c1ccc(CNC(=O)N(C)C(C)COC)cc1 (stereo not drawn) | 44.9
105 | O=c1cc(CN2CCCC2)nc2n1CCCN(S(=O)(=O)C1CC1)C2 | 29.5
106 | COCCOc1ccc(NC(=O)N(C)Cc2ccsc2)cn1 | 31.8
107 | O=C(NC1CC1)N1CCn2c(Cn3cccn3)cnc2C1 | 24.1
108 | O=C(c1cnco1)N1CCC(Cc2cccc3ncccc23)CC1 | 44.9
